Screens deposited in PubChem BioAssay by ICCB-Longwood Screening Facility, Harvard Medical School.
Many of the other results were omitted from the sample, so hits are more common in it than they were.
Bm FixLJ act: activators of Burkholderia fixLJ two-component system; B. multivorans fixK-promoter GFP reporter, 18 h; active compounds read high; z-score (concentration not given with the values); hit rate 0.3% among 29,000; AID 1918990;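 active means replicate mean overnight rise in green fluorescent reporter signal, 3 or more SD over negative controls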
Numbers stand for hits; i = inactive.

SMILES	Bm FixLJ act
Cc1cc(C)c(Cn2c3ccccc3c3cnn(CC(=O)NC4CCCCCC4)c(=O)c32)c(C)c1	i
CC(=O)c1cccc(NC(=O)Cn2cnc3c2c(=O)n(C)c(=O)n3C)c1	i
O=C(NCc1nccn1Cc1ccccc1)[C@@]12CCC(N3CCOCC3)C[C@H]1CCNC2 (some centres undefined)	i
Cc1cnc(CN(C)C(=O)NC23CC4CC(CC(C4)C2)C3)[nH]1	i
CC(C)c1ccc(C2Sc3ccccc3NC3=C2C(=O)c2ccccc23)cc1 (centres undefined)	i
CN1CC(=O)N2CCN(Cc3nn(C)c4cccc(Cl)c34)CC2C1=O (centres undefined)	i
CC(NCc1ccc(OCC(=O)N2CCOCC2)cc1)C1=CCCCC1 (centres undefined)	i
O=C(NC1CCOCC1Oc1ccc(CO)cc1)c1ccc(O)cn1 (centres undefined)	i
CC1CCCCN1CCCNC(=O)Cn1ncc2c3ccccc3n(Cc3ccccc3F)c2c1=O (centres undefined)	i
Cc1ncn(CCNC(=O)N2CCN(S(=O)(=O)N3CCCC3)CC2)c1C	i
Cc1ccc(NC(=O)CNC(=O)C2(N3CCCC3)CCCC2)c(F)c1	i
O=C1C2=C(Nc3ccccc3SC2c2ccc(C(F)(F)F)cc2)c2ccccc21 (centres undefined)	i
COc1ccc(-c2nn(-c3ccccc3)cc2C(=O)Nc2ccccc2OC)cc1	4.62
CC(C)n1cnnc1CNC(=O)N(CC=Cc1ccccc1)CC1CCCO1 (centres undefined)	i
O=C(NCc1cccc(Cl)c1)c1ccc2c(Cl)c3c(nc2c1)CCCC3	i
CN1CCc2[nH]nc(C(=O)N3CCC(CN4CCOCC4)CC3)c2C1	i
COc1ccccc1CNC(=O)CCc1c(C)c2cc3c(C)c(C)oc3cc2oc1=O	3.5
O=C(Cn1ncc2c3ccccc3n(Cc3ccccc3F)c2c1=O)N1CCCCCC1	i
CCCc1cnc(C)nc1N1CCC2(CCC(=O)N(Cc3ccncc3)C2)CC1	i
Cc1c(C(=O)N(C)C2C[C@H]3CC(=O)N(C)C[C@H]3C2)[nH]c2ccc(Cl)cc12 (some centres undefined)	i
COc1ccc(CNC(=O)c2cc(Nc3ccc(OC)cc3OC)nc3ccccc23)cc1	i
Cc1ccc(C)c(Cn2c3ccccc3c3cnn(CC(=O)NCCC4=CCCCC4)c(=O)c32)c1	i
COc1ccc(NC(=O)c2cc(-c3ccc4c(c3)OCO4)on2)c(OC)c1	i
O=C(Cn1ncc2c3ccccc3n(Cc3ccc(F)cc3)c2c1=O)NC1CCCCCC1	i
O=c1oc2c3c(ccc2c2ccccc12)OCN(Cc1ccccc1Cl)C3	i
SMILES	Bm FixLJ act
CCCN(CCC)CCCNC(=O)Cn1ncc2c3ccccc3n(Cc3ccc(F)cc3)c2c1=O	i
O=C(Cn1ncc2c3ccccc3n(Cc3cccc(Cl)c3)c2c1=O)NCCCN1CCCCC1	16.1
COc1ccccc1OCc1nc(CN2CCCCC2C)n(CC(C)(C)O)n1 (centres undefined)	i
O=c1oc2ccc3ccccc3c2cc1-c1nnc(Nc2ccccc2F)s1	i
O=c1oc2cc(O)ccc2cc1-c1nnc(Nc2ccccc2F)s1	23.4
CCCn1ncnc1-c1cccc(C(=O)N2CCc3[nH]nc(CC)c3C2)c1	i
O=C(NC1CCN(Cc2ccccn2)CC1O)c1onc2c1CCCC2 (centres undefined)	i
COc1ccccc1CCNC(=O)CCc1c(C)c2cc3c(C)c(C)oc3cc2oc1=O	i
CC(=O)N1CCc2[nH]cnc2C12CCN(C(=O)c1cc3ccccc3[nH]1)CC2	i
CCOc1ccc2cc(-c3nnc(Nc4ccc(C)cc4)s3)c(=O)oc2c1	i
NC(=O)c1ccc(OCCCN2CCCC(C(=O)N3CCOCC3)C2)cc1 (centres undefined)	i
COc1ccc(OC)c(Nc2cc(C(=O)NCc3ccccc3)c3ccccc3n2)c1	4.2
Cc1nonc1C(=O)N1CCCN(c2nc3ccccc3s2)CC1	i
Cc1cccc(C2=Nc3ccccc3N=C(c3cc(Cl)ccc3O)C2)c1	i
CCC(NC(C)C)C(O)c1ccc(O)c(O)c1 (centres undefined)	8.16
CN(Cc1n[nH]c2c1CCC2)C(=O)NCCc1csc(-c2cccnc2)n1	i
O=C(Cn1ncc2c3ccccc3n(Cc3ccc(Cl)cc3)c2c1=O)NCCCc1ccccc1	i
CC(C)c1ccc(/C=C(\C#N)c2nc(-c3cc4ccccc4oc3=O)cs2)cc1	i
O=c1oc2c3c(ccc2c2ccccc12)OCN(Cc1cccc(Cl)c1)C3	i
COc1ccc(NC(=O)CSc2oc(-c3cccs3)nc2S(=O)(=O)c2ccccc2)c(OC)c1	3.66
COCCNC(=O)CCn1c(=O)c2cc(OC)c(OC)cc2n(CC(=O)Nc2ccccc2OC)c1=O	4.61
CC(C1CCN(c2nc(N)c3cnn(C)c3n2)CC1)N1CCCC1 (centres undefined)	i
CCN1CCc2nc3sc(C(=O)c4ccccc4)c(N)c3cc2C1	25.9
COc1ccccc1-n1cc(C(=O)NCC2CN(S(C)(=O)=O)CCO2)cn1 (centres undefined)	i
COc1ccc(C)cc1C(=O)N1CC(O)C(Cc2ccnc3ccccc23)C1 (centres undefined)	i
SMILES	Bm FixLJ act
Cn1c(=O)c2nc3ccc(NC(=O)C(F)(F)F)cc3nc2n(C)c1=O	13.8
COc1ccc(-c2cc(C(=O)Nc3ccc4c(c3)OCO4)no2)cc1	i
CCCC1CN(c2ncc(F)cn2)CC1NS(C)(=O)=O (centres undefined)	i
Cc1cn2c(=O)cc(COc3ccc(NC(=O)c4cccc(F)c4)cc3)nc2s1	i
CNC(=O)CCc1ccccc1NC(=O)c1oc2cc(C)ccc2c1C	i
COc1ccc(O)c(C2=Nc3ccccc3N=C(c3ccccc3)C2)c1	3.7
COc1ccc(CN2COc3ccc4c(-c5ccccc5)cc(=O)oc4c3C2)cc1	3.7
CCNc1cc(N2CCN(C3CCCCC3)CC2)c2noc3c2c1C(=O)c1ccccc1-3	i
CCOc1ncccc1C(=O)NCC1CCCN(C(=O)Cc2nonc2C)C1 (centres undefined)	i
CCc1ccc(Cn2ncnc2-c2ccc(CSc3ncn[nH]3)o2)cc1	i
O=C(Cn1ncc2c3ccccc3n(Cc3cccc(Cl)c3)c2c1=O)NC1CCCCCC1	23
CC(NC(=O)N1CCCN(C(=O)C(F)(F)F)CC1)c1ccsc1 (centres undefined)	i
N#C/C(=C\c1ccc(-c2ccccc2C(=O)O)o1)c1nc2ccccc2[nH]1	i
CN1CCN(C(=O)Cn2ncc3c4ccccc4n(Cc4ccc(F)cc4)c3c2=O)CC1	i
Cc1nn(C)cc1NC(=O)CN1CCCC(c2nc3c(C)cccc3[nH]2)C1 (centres undefined)	i
CC(c1nncn1C)n1ccnc1-c1sc(N(C)C)nc1Cl (centres undefined)	i
COc1ccccc1NC(=O)c1cc2c(C)nn(-c3ccccc3)c2s1	i
Cc1ccc(Cn2c3ccccc3c3cnn(CC(=O)Nc4cc(Cl)ccc4C)c(=O)c32)cc1	i
O=C(NC1C2CCC1CN(C(=O)C1COc3ccccc3O1)C2)c1cscn1 (centres undefined)	i
CN1CCc2nc3sc(C(=O)c4ccc(F)cc4)c(N)c3cc2C1	i
Cc1cc(CC(=O)N(C)Cc2nc3cc(C)c(C)cc3[nH]2)on1	i
Cc1ccc(NC(=O)Cc2coc3ccc(C(C)C)cc23)cc1Cl	i
COCc1noc(CNC(=O)c2ccc(NC(C)=O)cc2Cl)n1	i
O=C(c1ccco1)N1CCCC(NCc2cc3ccccc3[nH]c2=O)C1 (centres undefined)	i
Cn1nc(C(F)(F)F)c(Cl)c1C(=O)N1C2CCNCC1CC2 (centres undefined)	i
CC(C)c1ccc(/C=C(\C#N)c2nc(-c3ccc(O)cc3)cs2)cc1	8.4
